Sampled rows, rich in hits. Any-hit rate of the full collection: about 5.1%.
CRFBP-R2 block: CRF-BP/CRF-R2 complex antagonism. HEK293 CRF-R2/CRF-BP, CRF-induced calcium fluorescence. inhibition, % at 11.8 µM. 0.59% of 350,000 active;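 active means inhibition of the ligand-induced calcium signal above about 50% at the single tested concentration, limit read from the data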
ANO1 block: blocks the mouse calcium-activated chloride channel TMEM16A. Q8BHY3. HEK293 TMEM16A/YFP iodide influx fluorescence, ionomycin. normalized B-score (activity score, 25-100; higher = stronger inhibition) at 10 µM. 1.2% of 310,000 active. AID 588511;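 active means ratio plate-corrected score three or more library SD toward inhibition, starting fluorescence score within five deviations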;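 further: score derived from kinetic fluorescence span divided by baseline fluorescence per well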
ANO1 activ: mouse TMEM16A channel activation, primary screen | AID 623877 | HEK293 TMEM16A/YFP-H148Q/I152L, iodide quench fluorescence; hits give low values | B-score at 10 µM | 0.3% of 340,000 active | Q8BHY3;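 active means fluorescence-ratio B-score plate-corrected deviation score at least 3 library SD below zero, with starting fluorescence score within 5 deviations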;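 further: channel opened by trigger with iodide after compound preincubation; score built on the fluorescence ratio of max minus min over baseline; more negative score means more quench and so TMEM16A activation or potentiation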
CRFBP-R2 agonist: agonists of human CRF-binding protein/CRF-R2 receptor complex; 0.46% of 350,000 active; activation, % at 13.2 µM; HEK293 CRF-R2/CRF-BP, calcium dye fluorescence (FLIPR); percent of saturating CRF peptide response; AID 588473;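 active means activation of at least 50%, plus an integration ratio under a set limit after plate pattern correction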;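 further: plate controls were neutral control wells without compound for no effect and CRF at EC100 for full effect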
MPTP block: inhibitors of mitochondrial permeability transition pore | 1.4% of 360,000 active | isolated mouse mitochondria, Ca2+ swelling absorbance, 30 min | inhibition, % at 10 µM;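 active means inhibition of 50% or more, scaled per plate between neutral and stimulator controls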;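 further: 0% = DMSO wells given calcium and 100% = 1 mM EGTA wells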
NR3A LBD binder: modulates the human NR3A ligand-binding domain | NR3A LBD differential scanning fluorimetry, Tm shift; 0% = protein alone, 100% = glycine-bound protein | Tm shift relative to glycine control, % at 25 µM | 2.5% of 340,000 active | AID 1259313;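 active means melting temperature shift of at least 10% of the positive control shift, at one fixed dose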
Active calls of the source: *; i = inactive; · = no result given.

SMILES	CRFBP-R2 block	ANO1 block	ANO1 activ	CRFBP-R2 agonist	MPTP block	NR3A LBD binder
COc1ccc(/C=C2/CC/C(=C\c3ccc(OC)c(OC)c3OC)C2=O)c(OC)c1OC	-88	i	i	52*	0	-17
CC(=O)c1cccc(NC(=O)CCc2nnc3ccc(NCc4ccc5c(c4)OCO5)nn23)c1	5	i	i	1	1	1
Clc1ccc(-c2cc(C3CCNCC3)[nH]n2)cc1	-5	i	i	-1	15	1
Cn1c(=O)c2cc(NC(=O)Nc3cccnc3)ccc2n1Cc1cccc(C(F)(F)F)c1	·	·	·	·	1	·
COCCNc1oc(-c2ccccc2Cl)nc1S(=O)(=O)c1ccc(C)cc1	11	·	i	-3	0	-2
Nc1cccc(Nc2nc(OC(C(F)(F)F)C(F)(F)F)nc(OC(C(F)(F)F)C(F)(F)F)n2)c1	12	100*	i	-4	20	7
Cc1ccc(NC(=O)CCN2C(=O)C3C4CCC(C4)C3C2=O)cc1Cl (configuration not stated)	-28	i	i	-8	1	18*
CCCCn1cnc2c(oc3ccccc32)c1=O	-4	i	i	0	0	0
Fc1cccc(CCN2CCNC[C@@H]2c2ccccc2)c1	-7	·	i	-1	3	1
O=C(NNC(=O)c1ccccc1C(=O)O)c1ccc(O)cc1	58*	i	i	-2	0	2
COc1ccccc1C1NC(=O)CS1 (configuration not stated)	-1	i	i	1	-1	14*
O=C(Nc1cccc(-c2csc(Nc3ccc(Cl)cc3)n2)c1)c1cc([N+](=O)[O-])cc(C(F)(F)F)c1	-6	i	i	0	7	20*
Cc1cc(Cl)ccc1OC(C)C(=O)Nc1ccccc1N1CCOCC1 (configuration not stated)	-146	100*	-20*	110*	0	3
O=C(Nc1ccnn1C1CCN(Cc2ccc(CO)o2)CC1)c1ccc2c(c1)OCO2	-19	i	i	3	-1	-2
Cn1cc(CN2CCCC(C(=O)c3ccc(-c4ccccc4)cc3)C2)cn1 (configuration not stated)	-5	i	i	1	0	-3
COc1cccc(CN2CCC(C(=O)N3CCN(Cc4ccc5c(c4)OCO5)CC3)CC2)c1	-3	i	i	3	2	13*
CCCCN(C(=O)c1ccc([N+](=O)[O-])o1)c1c(N)n(CCCC)c(=O)[nH]c1=O	11	i	i	2	-1	1
COc1ccc(CN(CCC(c2ccccc2)c2ccc(OC(C)C)cc2)C(=O)CCl)cc1OC (configuration not stated)	53*	i	i	0	1	1
COc1ccc(C(=O)OCc2ccccc2C#N)cc1S(=O)(=O)N1CCOCC1	8	·	·	1	1	·
COC(=O)[C@@H]1C[C@@]2(O)[C@H](O)[C@H](O)[C@H](O)C[C@H]2N1Cc1cc(F)ccc1F	-19	i	i	3	-1	11*
O=C(NCCO)c1nc(C(=O)c2ccc(Cl)cc2)c2ccccc2n1	71*	·	i	-4	2	-1
Nc1ccc(C(=O)N/N=C/c2cn(Cc3ccccc3)c3ccccc23)cc1	-3	i	i	-3	0	6
Cc1ccc(OCC(=O)Nc2ccccc2-c2ccccc2NC(=O)COc2ccc(C)cc2)cc1	-36	i	i	10	1	-1
O=C(Cc1ccc(Cl)cc1)Nc1ccc(-c2nnc(-c3ccco3)o2)cc1	-10	i	i	-1	28	13*
CCN1CCN(c2ncc(C(=O)Nc3cc(Cl)c(OC)cc3OC)c3ccccc23)CC1	20	·	i	0	5	-1
SMILES	CRFBP-R2 block	ANO1 block	ANO1 activ	CRFBP-R2 agonist	MPTP block	NR3A LBD binder
c1ccc(-c2cc(-c3ccncc3)nc3ccc4ccccc4c23)cc1	-39	i	i	-1	7	22*
CCCc1cc(C(=O)Nc2ccc(C(=O)c3ccc(C)cc3)cc2)n(C)n1	-2	100*	i	3	2	-10
O=S(=O)(Nc1ccon1)c1ccc(Br)cc1	7	i	i	-1	0	1
CCOc1ccc(CN2CCNC(=O)C2CC(=O)N(C)CC2CCOCC2)cc1 (configuration not stated)	28	i	i	5	0	0
Cc1ccc(C2N(c3ccc(Cl)cc3)C(=O)N3CCCN23)cc1 (configuration not stated)	-3	i	i	-2	26	-1
COc1ccc(NC(=O)CC2C(=O)N(c3ccc(Cl)cc3)C(=S)N2CCc2ccncc2)cc1 (configuration not stated)	-19	i	i	1	3	10*
CCOC(=O)C1CCN(S(=O)(=O)c2ccc3c(c2)CC(C)N3C(=O)C2CCC2)CC1 (configuration not stated)	18	25*	i	-1	0	24*
CC(C)Oc1ccc(Br)cc1C(=O)N/N=C/c1c[nH]c2ccccc12	-8	i	i	1	2	11*
COc1ccc(NC(=O)CC2C(=O)N(CCc3ccccc3)C(=S)N2Cc2cccnc2)cc1 (configuration not stated)	-11	25*	i	1	1	8
O=C(ONC1=NCCCCC1)c1ccc([N+](=O)[O-])cc1	6	i	i	0	0	-1
N#Cc1nc(Cc2cccc3ccccc23)oc1N1CCCCC1	4	100*	-23*	-1	5	0
CCOC(=O)c1cc([N+](=O)[O-])c([N+](=O)[O-])cc1NC(C)=O	51*	i	i	-3	1	-5
c1ccc(-c2csc(Nc3ccccn3)n2)cc1	-6	i	i	-1	2	-4
CC1CCN(C(=O)CSc2nnc(CNC(=O)c3ccco3)o2)CC1	16	i	-15*	-1	0	-6
O=C(NCc1ccc(F)cc1)Nc1nnc([C@H]2C[C@H](O)[C@@H](CO)O2)s1	·	·	·	·	1	·
COc1ccc(CCNC(=O)c2cc(S(=O)(=O)N3CCCCC3)ccc2Cl)cc1	15	·	i	-1	0	15*
CCn1c2ccccc2c2cc(NC(=O)COC(=O)c3cccc(S(=O)(=O)NC)c3)ccc21	-33	i	i	-3	1	8
CC(=O)c1cccc(Nc2nc(-c3ccccc3)nc3ccccc23)c1	-23	i	i	-1	15	23*
CCOC(=O)c1cc2c(=O)c3cc(C)ccc3oc2nc1C	67*	i	i	-1	0	6
